High-throughput results (PubChem BioAssay)
Sampled rows, rich in hits. Any-hit rate of the full collection: about 27%.
CYP2C19 inhib = blockers of cytochrome P450 2C19 activity – biochemical, luminescence, ADME assay, primary screen. actives 21% (n = 96,000). CYP2C19 Supersomes, luciferin-H EGE luminescence, 30 min. P33261. inhibition, % at 5 µM;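 active means CYP2C19 inhibition above a set limit at 5 µM in the primary screen, cut at about 50% in these data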
CYP2C19 activ = human CYP2C19 activators, primary screen, biochemical, luminescence. AID 1025, 2008. 96,000 tested, under 10 active. Cytochrome P450 2C19 (Homo sapiens), P33261. activation factor at 5 µM. recombinant CYP2C19, luciferin-H EGE luminescence; active compounds read high; 0 = fully inhibited enzyme, 1 = untreated enzyme;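 active means activation factor of at least 2 at 5 µM in the primary screen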
CYP2C9 activ = human CYP2C9 activators, primary screen, biochemical, luminescence | Cytochrome P450 2C9 (Homo sapiens), P11712 | recombinant CYP2C9, luciferin-H conversion; active compounds read high; factor 1 = untreated enzyme, 0 = blocked | activation factor at 5 µM | actives 1.4% (n = 96,000);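 active means activation factor of 2 or more for CYP2C9 at a 5 µM dose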
Target sequence (P11712 whole entry, looked up): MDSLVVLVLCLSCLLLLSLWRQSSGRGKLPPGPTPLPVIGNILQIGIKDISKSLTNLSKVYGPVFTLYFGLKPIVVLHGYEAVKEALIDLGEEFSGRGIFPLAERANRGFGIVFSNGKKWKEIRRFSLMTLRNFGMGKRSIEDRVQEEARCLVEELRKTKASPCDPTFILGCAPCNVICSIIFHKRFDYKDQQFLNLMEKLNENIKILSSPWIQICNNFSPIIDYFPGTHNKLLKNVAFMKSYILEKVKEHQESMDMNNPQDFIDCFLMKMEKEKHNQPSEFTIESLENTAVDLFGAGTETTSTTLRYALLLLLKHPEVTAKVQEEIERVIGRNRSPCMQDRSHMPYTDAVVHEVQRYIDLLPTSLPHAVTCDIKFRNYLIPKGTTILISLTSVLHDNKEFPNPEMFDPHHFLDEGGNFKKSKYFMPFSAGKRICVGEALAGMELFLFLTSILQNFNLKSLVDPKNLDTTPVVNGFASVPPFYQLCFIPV
CYP2C9 inhib = blockers of cytochrome P450 2C9 activity – biochemical, luminescence, ADME assay, primary screen; P11712; CYP2C9 Supersomes, luciferin-H conversion; inhibition, % at 5 µM; actives 20% (n = 96,000);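 active means blocking of liver enzyme CYP2C9 beyond about 50% at 5 µM, limit read from the data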
sEH activator = soluble epoxide hydrolase activators, primary screen, biochemical, human sEH | actives 0.04% (n = 91,000) | activation, % at 2 µM | AID 717, 2007 | purified human sEH enzymatic activity, activator screen | Bifunctional epoxide hydrolase 2 (Homo sapiens), P34913; in the data active means activation above about 37%
sEH inh = soluble epoxide hydrolase inhibitors, primary screen, biochemical, human sEH. Bifunctional epoxide hydrolase 2 (Homo sapiens), P34913. inhibition, % at 2 µM. AID 707, 2007. recombinant human sEH enzymatic activity assay. actives 0.34% (n = 91,000); in the data active means inhibition above about 80%
Each line names hits and unclear results; the compound was inactive in the other large screens.

Oc1ccccc1C1Nc2cccc3cccc(c23)N1	none
O=C(CN1CCN(c2ccccc2)CC1)N1N=CCC1c1ccccc1 (stereo unspecified)	none
O=C(COC(=O)CCc1ccc(S(=O)(=O)N2CCOCC2)cc1)Nc1ncc(C(F)(F)F)cc1Cl	CYP2C9 inhib 54.7
CC(C)(C)c1cc(NC(=O)CCSc2nnc3ccccn23)cc(C(C)(C)C)c1	none (no result: CYP2C19 inhib, CYP2C19 activ, CYP2C9 activ, CYP2C9 inhib)
Cc1c(/C(Cc2ccccc2)=N/O)c2ccccc2n1C	none (no result: CYP2C19 inhib, CYP2C19 activ, CYP2C9 activ, CYP2C9 inhib)
CC(C)Nc1nc(NC(C)C)nc(C(N)=O)n1	none
Cc1cc(C)nc(N(C#N)S(=O)(=O)c2ccccc2)n1	none
CC(C)=CC(=O)Nc1nnc(C(C)C)s1	none
Cc1nnc(SCCn2c(N3CC(C)CC(C)C3)nc3c2c(=O)n(C)c(=O)n3C)s1 (stereo unspecified)	none
O=C(NCCCN1CCCC1=O)c1cc(NS(=O)(=O)c2ccc(F)cc2)cc(NS(=O)(=O)c2ccc(F)cc2)c1	none
Cc1cccc(NC(=O)c2cc3c(n(-c4ccccc4)c2=O)CCCC3=O)n1	CYP2C9 inhib 50
CCn1c(CCC(=O)Nc2cc(F)ccc2C)nc2cc(S(=O)(=O)N(C)C)ccc21	CYP2C9 inhib 79.5 (no result: sEH activator, sEH inh)
Cc1n[nH]c(C)c1CCCOc1ccccc1	CYP2C19 inhib 86.9, CYP2C9 inhib 60.2
COc1ccc(OC)c(-n2nnnc2SCC(=O)NCc2ccc3c(c2)OCO3)c1	CYP2C19 inhib 81, CYP2C9 inhib 60
O=C(NCCn1ccc2ccccc21)c1ccc(S(=O)(=O)N2CCOCC2)cc1	none
COc1cc(CNCc2ccccn2)ccc1OCc1cccc(Cl)c1	CYP2C19 inhib 83
Cc1ccc2nc3c(cc2c1)c(NC(=O)c1cccnc1)nn3C	CYP2C9 inhib 58 (no result: sEH activator, sEH inh)
CC(=O)c1c(C)[nH]c(C(=O)N2CCN(c3ccc(F)cc3)CC2)c1C	CYP2C19 inhib 71
COc1ccc(CNC(=O)CSc2nnnn2-c2ccc(O)cc2)cc1	CYP2C19 inhib 89 (no result: sEH activator, sEH inh)
Cc1ccc2c(c1)[C@H]1OCC[C@H]1[C@@H](c1ccncc1)N2	CYP2C19 inhib 100, CYP2C9 inhib 84
CC1CCCC(C)N1C(=O)CSc1nnc(-c2cccs2)o1 (stereo unspecified)	CYP2C19 inhib 84
CCOC(=O)N1CCC(NC(=O)CCc2nc(-c3ccc(C)cc3)no2)CC1	CYP2C9 inhib 72.9
COc1ccc(S(=O)(=O)NCc2ccccc2)cc1	CYP2C19 inhib 96.6
COCCN1C(=O)C(=O)/C(=C(/O)c2cccc(OC)c2)C1c1ccco1 (stereo unspecified)	none
CCCN1C(=O)N(C)C(N(O)C(=O)NC)C1(C)C (stereo unspecified)	none
COC(=O)Cn1nc(C)c2ccccc2c1=O	none (no result: CYP2C19 inhib, CYP2C19 activ, CYP2C9 activ, CYP2C9 inhib)
c1csc(-c2nn3c(Cn4nnc5ccccc54)nnc3s2)c1	none
CCOC(=O)c1c(NC(=O)CSc2nnc(-c3ccccc3)n2CC)sc(C(C)=O)c1C	CYP2C19 inhib 90, CYP2C9 inhib 97
CC(=Nc1ccc(C)c(C)c1)C1=C(O)CSC1=O	CYP2C19 inhib 65
CCOC(=O)CC(NC(=O)c1ccco1)c1ccccc1Cl (stereo unspecified)	none
CCOc1cc2[nH]c(=O)n(CCCC(=O)NCc3ccc(OC)cc3)c(=O)c2cc1OCC	none
Cc1ccc(SCCCCN2C(=O)NC(C)(C)C2=O)cc1	CYP2C19 inhib 88, CYP2C9 inhib 77
O=C(COc1ccc(Cl)cc1Cl)Nc1ccc(Cl)cn1	CYP2C19 inhib 58 (no result: sEH activator, sEH inh)
Cc1ccc(CC(CC(=O)O)C(=O)NC2CCCCC2)cc1 (stereo unspecified)	none
COc1ccc(CCNC(=S)Nc2cccc(C)c2)cc1	CYP2C19 inhib 65
O=C(c1ccc(Br)s1)N1CCN(Cc2ccc3c(c2)OCO3)CC1	none
Cc1ccc(C)c(N2CCN(C(=O)Cc3cn(C)c4ccccc34)CC2)c1	none
Cc1nc2ccccc2c(=O)n1NC(=O)Cc1ccc(Br)cc1	CYP2C9 inhib 84.7 (no result: sEH activator, sEH inh)
COc1ccc(S(=O)(=O)Cc2ccc(C(=O)NCc3ccccn3)o2)cc1	none (no result: sEH activator, sEH inh)
O=S(=O)(Nc1ccncc1)c1ccccc1	none
COc1ccc(Cl)cc1N(CC(=O)Nc1cccc(SC)c1)S(C)(=O)=O	CYP2C19 inhib 90.6, CYP2C9 inhib 71.5
Fc1cc(Br)ccc1NC(=S)NCCc1ccccc1	CYP2C19 inhib 76.4
CCCc1cc(SCC(=O)Nc2c(C)n(C)n(-c3ccccc3)c2=O)n2c(nc3ccccc32)c1C#N	none
Cc1ccc(S(=O)(=O)N(CC(O)CN2CCCCC2)c2ccccc2)cc1 (stereo unspecified)	none
O=C(NCC1CCCO1)c1onc(CSc2ccc(F)cc2)c1C(=O)O (stereo unspecified)	none
CCCS(=O)(=O)N1CCCC(C(=O)NCCCOC(C)C)C1 (stereo unspecified)	none
C1CSC2(N1)C1CC3CC2CC(C1)C31NCCS1 (stereo unspecified)	none
COc1ccc(C)cc1NC(=O)CN1CCN(S(=O)(=O)c2ccc(Cl)cc2)CC1	CYP2C19 inhib 66, CYP2C9 inhib 65
CCN(CC)S(=O)(=O)c1ccc2nc(SC)sc2c1	CYP2C19 inhib 78
O=C1C(=O)N(CCCn2ccnc2)C(c2ccccn2)/C1=C(/O)c1ccccc1 (stereo unspecified)	none (no result: sEH activator, sEH inh)
O=C(Nc1ccc(Cl)cc1)c1ccc(-n2cncn2)c([N+](=O)[O-])c1	CYP2C19 inhib 100, CYP2C9 inhib 98
CCCN(CCC)c1nc(N)nc(-c2cc(Cl)ccc2OC)n1	CYP2C19 inhib 58
CC1CCCCN1S(=O)(=O)c1ccc2c(c1)CCN2C(=O)CCC(=O)O (stereo unspecified)	none (no result: sEH activator, sEH inh)
CC(=O)OC1CSc2nc3ccccc3n2C1 (stereo unspecified)	none (no result: CYP2C19 inhib, CYP2C19 activ, CYP2C9 activ, CYP2C9 inhib)
CCCCCCC(=O)NCC(=O)OCC(=O)c1ccccc1	none (no result: sEH activator, sEH inh)
O=C(NC(=S)Nc1ccc2[nH]ncc2c1)c1ccccc1	CYP2C19 inhib 99.4, CYP2C9 inhib 95.2
CCc1ccc(C(=O)Nc2nnn(CC)n2)cc1	CYP2C9 inhib 50
Cc1ccc(S(=O)(=O)N2CCN(S(=O)(=O)c3ccccc3)C2)cc1	CYP2C19 inhib 56, CYP2C9 inhib 57
O/N=C(/CCc1ccccc1)C1(O)CCCCC1	CYP2C19 inhib 81, CYP2C9 inhib 59
COc1nnc(-c2ccc(N3CCOCC3)c(NC(=O)c3ccccc3)c2)c2ccccc12	CYP2C19 inhib 80.7, CYP2C9 inhib 70.0
COc1ccc(-c2csc(N3CCC(C(N)=O)(N4CCCCC4)CC3)n2)cc1	none
